# Values joined by “and” are separate entries in the source; they are usually repeats but may differ in a detail not shown here. Equal entries are not always repeated. Compounds without any hit were thinned out: in the full panel of roughly 79,000, 15% have a hit. Values without a mark were called inactive. Active and inactive are the calls of the source. Rule as the data show it: active = growth inhibition above about 70%; inactive = the rest.
# Assays:
# [1] = NCI Yeast Anticancer Drug Screen. Data for the rad50 strain (AID 155);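 also: 0% = growth of vehicle-only cultures of the same strain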; conditions: S. cerevisiae rad50 strain growth inhibition, stronger effect = higher value; at 50.0 µM unless noted
# Procedure, shortened: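 Genetically altered yeast (DNA repair pathway); compound treatment; growth inhibition vs vehicle ctrl.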
# [2] = NCI Yeast Anticancer Drug Screen. Data for the mec2-1 strain (AID 157); conditions: S. cerevisiae mec2-1 strain, stronger effect = higher value; at 50.0 µM unless noted
# Procedure, shortened: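 Readout is yeast growth inhibition, normalised to vehicle-treated controls, in the mec2-1 strain exposed to compound.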
# [3] = NCI Yeast Anticancer Drug Screen. Data for the sgs1 mgt1 strain (AID 161);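 also: 0% = growth of cultures given vehicle only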; conditions: S. cerevisiae sgs1 mgt1 strain, stronger effect = higher value; at 50.0 µM unless noted
# Procedure, shortened: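 Yeast cells carrying a defined DNA-repair defect were exposed to test compounds. Growth inhibition was measured relative to vehicle-treated controls.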
# [4] = NCI Yeast Anticancer Drug Screen. Data for the cln2 rad14 strain (AID 165);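 also: 0% = growth equal to vehicle treated cultures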; conditions: S. cerevisiae cln2 rad14 strain, stronger effect = higher value; at 50.0 µM unless noted
# Procedure, shortened: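 Relative to vehicle controls, growth inhibition of compound-treated cln2 rad14 yeast was recorded.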
# [5] = NCI Yeast Anticancer Drug Screen. Data for the bub3 strain (AID 167); conditions: S. cerevisiae bub3 mutant strain, stronger effect = higher value; at 50.0 µM unless noted
# Procedure, shortened: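 Yeast carrying a defined mutation is treated with each compound, and growth is compared with that of vehicle-exposed cells to give inhibition.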
# [6] = NCI Yeast Anticancer Drug Screen. Data for the mlh1 rad18 strain (AID 175); conditions: S. cerevisiae mlh1 rad18 strain growth inhibition, stronger effect = higher value; at 50.0 µM unless noted
# Procedure, shortened: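 Test agents were incubated with a yeast strain of defined genotype (DNA damage repair defect). Inhibition of growth was derived by comparison with vehicle-exposed cultures.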
Compound,growth inhibition [1],growth inhibition [2],growth inhibition [3],growth inhibition [4],growth inhibition [5],growth inhibition [6]
O=C(COc1cc(Cl)c(Cl)cc1Cl)Nc1ccc(Cl)cc1,14.7%,19.9%,18%,17.2%,17.1%,11.2%
COc1c2c(c(OC)c3ccccc13)C(=O)C1=C(CC=CC1)C2=O,4%,18.4%,-8.6%,-10.1%,14.6%,40.1%
O=c1c2ccc(Cl)cc2nc2nc(-c3ccccc3)c3cc(Cl)ccc3n12,57.6%,31.2%,37.4%,22.9%,6.3%,46.5%
O=C1CCCNC(=O)N1,-11.2%,20.1%,-19.3%,4.35%,1.95%,-5.3%
CC(CC(=O)c1ccccc1)[N+](=O)[O-] (centres undefined),-10.6%,-6.35%,-3.3%,-12.6%,-7.85%,15.8%
COc1cc(C(=O)NO)ccc1O,-0.15%,-12.6%,-15.1%,-1.95%,-6%,-1.4%
BrC1(Br)C2CCCCCCC21 (centres undefined),-26.6%,4.85%,3.15%,-6.6%,-21.1%,-29.7%
CCOc1nc(=O)n(C2OC(CO)C(O)C2O)s1 (centres undefined),26.4%,-1.35%,-3.7%,-34.1%,-5.65%,2.5%
O=C(CO[N+](=O)[O-])OC/C=C/c1ccccc1,-4.25%,5.35%,-2%,-0.65%,2.55%,8.6%
N#C/C(=C\c1ccc2ccccc2c1)C(=O)c1ccccc1,13.7%,-14.3%,-15.3%,17.8%,-17.7%,-47.7%
Cc1ccc(Cl)c(NC(=O)Nc2ccccc2Cl)c1,-3.7%,3.65%,-7.2%,-15.2%,-2.5%,20.4%
c1ccc2c(c1)/C(=N/c1nccs1)N/C2=N\c1nccs1,14.1%,-6.35%,-12.2%,-25.6%,13.1%,-6.65%
C[C@H](CCC1=NCCN1)[C@H]1CC[C@H]2[C@@H]3CC[C@@H]4C[C@H](O)CC[C@]4(C)[C@H]3CC[C@]12C,91.6% (active),92.8% (active),91.2% (active),91.6% (active),91.1% (active),91% (active)
CCN(CC)CCCC(C)NCC1C(O)CCC2CN3CCc4c([nH]c5ccccc45)C3CC21 (centres undefined),23.8%,9.45%,25.2%,23.6%,18.6%,25.1%
COc1ccc(N2C(N)=C(C#N)C(C#N)(C#N)C2c2cccc([N+](=O)[O-])c2)cc1 (centres undefined),8.8%,-5.05%,-2.05%,0.25%,-31.9%,79.7% (active)
Nc1ccc2ncc(Nc3ccc(F)cc3)nc2c1,37.7%,-22.6%,25.1%,23.4%,17.8%,15.6%
CCCCCCC(=O)C/C(=N/NC(N)=S)C(=O)NC1C2CC3CC(C2)CC1C3 (centres undefined),-14.8%,-19.2%,-48.7%,29.4%,-2.3%,-34.5%
O=[N+]([O-])C(c1ccccc1)C(c1ccccc1)C(c1ccccc1)[N+](=O)[O-] (centres undefined),4.25%,6.05%,5.6%,23.2%,22.6%,10%
NC(=S)N/N=C/c1ccc(N)cn1,-4.2%,17%,-0.5%,0.25%,8.15%,-8.8%
O=C(OCc1ccccc1CN1CCCCC1)c1cccc(Cl)c1,-2.85%,-7.7%,-6.3%,-10.3%,7.35%,2.3%

Compound,growth inhibition [1],growth inhibition [2],growth inhibition [3],growth inhibition [4],growth inhibition [5],growth inhibition [6]
Cc1c(C(=O)C/C(=N/NC(=O)C[n+]2ccccc2)C(=O)Nc2ccccc2)[n+](=O)c2ccccc2n1O,-37.5%,0.2%,-40.7%,-0.7%,-15.2%,-31.4%
O=C(/C(=C/c1ccccc1)c1ccccc1)N1c2ccccc2CC1c1c[nH]c2ccccc12 (centres undefined),17.4%,15.2%,-10.9%,19.1%,3.3%,23.8%
C/C(=N/NC(N)=O)C1CCc2ccccc2C1 (centres undefined),43%,-6.9%,3.2%,1.95%,7.8%,22.9%
O=C(Nc1ccccc1)c1cc(S(=O)(=O)Nc2n[nH]c(=O)[nH]2)c(SSc2cc(Cl)c(C(=O)Nc3ccccc3)cc2S(=O)(=O)Nc2n[nH]c(=O)[nH]2)cc1Cl,18.8%,22.7%,-8.5%,-6.35%,-2.25%,25.4%
Cc1ccc(OCC2OC(n3cnc4c(Cl)ncnc43)CC2Oc2ccc(C)cc2)cc1 (centres undefined),-1.2% and 20.8%,-10.2% and 3.5%,0.05% and 45%,-6.6% and 15.3%,-5.6% and 34%,-32.6% and -25.1%
CCCCCCCCSC(=N)N,23.9%,-14.1%,1.95%,18.1%,36.1%,10.7%
Cc1cc(C2=NCC(C)(C)S2)ccc1O,15.2%,7.8%,8.9%,10.2%,25%,29.5%
CCCCOC(=O)NC(=O)c1cc2cc(Cl)ccc2oc1=O,4.65%,17.9%,13.9%,10.7%,23.1%,18.8%
COc1ccc(C(=O)C(=O)c2ccccc2Cl)cc1,11.4%,14.9%,9.55%,13.3%,17.8%,10.9%
CC1=C/C(O)CC(=O)Cc2nc(co2)C(=O)N2CCC=C2C(=O)OC(C(C)C)C(C)/C=C\C(=O)NC/C=C\1 (centres undefined),39.5% and -2.6%,-11.6% and 18.7%,22.7% and 0.6%,13.9% and 5.6%,37.5% and -3%,35.2% and 2.2%
CC(C)(C)OC(=O)CC(NC(=O)OC(C)(C)C)C(=O)NC(C(=O)O)C(O)c1ccccc1 (centres undefined),-19.4%,-24.9%,-15.3%,-22.9%,-9.45%,-28.6%
FC(F)(F)c1cc(NC(=S)SCc2ccc3c(c2)OCO3)ccc1Cl,73.5% (active),63.9%,73.3% (active),38.5%,59.2%,84% (active)
O=c1c2ccccc2n2c(=S)[nH]nc2n1-c1ccccc1,-2.7%,3.55%,-12.2%,6.95%,0.05%,-10.8%
CCC(CC)C(=O)OC1CCCCC1,9.9%,5.25%,13.8%,-7.8%,4.8%,5.35%
CCC12C=CCN3CC[C@@]4(c5cc([C@@]6(C(=O)OC)C[C@@H]7CN(CCc8c6[nH]c6ccccc86)C[C@](O)(CC)C7)c(OC)cc5N(C)[C@H]4[C@@](O)(C(=O)NCCCCCCCCCCCC(=O)O)[C@@H]1O)C32 (some centres undefined),19%,19.8%,21.6%,5%,25.3%,-17.6%
CSc1nnc(CCC(=O)Nc2cc(Cl)ccc2Cl)o1,40.7%,44.8%,28.9%,15.7%,54.5%,9.05%
CN(O)C(=O)CCC(NC(=O)CCC(N)C(=O)O)C(=O)NCC(=O)O (centres undefined),-25.4%,-9.3%,-11.9%,0.1%,1.6%,-51.8%
COc1ccc2c(c1)c(CC(=O)O)c(C)n2Cc1ccccc1,-13.7%,-16%,-13.7%,-14.8%,17.4%,-7.65%
CC1(C)Oc2nc[nH]c(=O)c2C1c1ccccc1 (centres undefined),2.55%,-4.5%,-0.4%,-20.1%,-19.4%,5.35%

# Source: PubChem BioAssay (NCI)
